# According to PubChem BioAssay AID1159580 (chemical genetic matrix, 2015):
# The whole screen tested about 5,500 compounds, of which about 2,000 (36%) were called active. Roughly 18% stayed inconclusive and do not appear here. Some of the results follow. Unmarked numbers belong to inactive results. Rule as the data show it: active = normalized growth mostly below about 0.91 (no sharp cut-off); inconclusive = no clear call, values can overlap the other calls; inactive = mostly above about 0.92.
# Test: chemical genetic growth profiling, strain panel (AID 1159580);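 also: tested at 20 µM; growth read once vehicle control cultures reached saturation at 30 °C; 1 = growth at the plate median or of vehicle wells; lower values mean less growth of the strain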
# Conditions: S. cerevisiae deletion strains, growth OD
# [1] = locus YJR075W, strain HOC1, hits give low values
# [2] = locus YMR263W, strain SAP30, hits give low values
# [3] = locus YMR307W, strain GAS1, hits give low values
# [4] = locus YNL128W, strain TEP1, hits give low values
smiles,measurement,setting,value
O=C(Nc1ccccc1)Nc1ccc(C(F)(F)F)cc1Br,normalized growth,"locus YAL013W, strain DEP1, hits give low values",0.968
same,normalized growth,"locus YBR229C, strain ROT2, hits give low values",0.985
same,normalized growth,"locus YDL101C, strain DUN1, hits give low values",1.04
same,normalized growth,"locus YDL134C, strain PPH21, hits give low values",0.967
same,normalized growth,"locus YDR150W, strain NUM1, hits give low values",0.957
same,normalized growth,"locus YEL061C, strain CIN8, hits give low values",0.981
same,normalized growth,"locus YGR078C, strain PAC10, hits give low values",0.948
same,normalized growth,"locus YHR030C, strain SLT2, hits give low values",0.749
same,normalized growth,"locus YHR087W, strain rtc3, hits give low values",0.941
same,normalized growth,"locus YJL187C, strain SWE1, hits give low values",0.943
same,normalized growth,"locus YJR043C, strain POL32, hits give low values",0.926
same,normalized growth,[1],0.906
same,normalized growth,"locus YLR039C, strain RIC1, hits give low values",0.843
same,normalized growth,"locus YLR058C, strain SHM2 (second series), hits give low values",0.969
same,normalized growth,"locus YLR085C, strain ARP6, hits give low values",0.728 (active)
same,normalized growth,"locus YLR262C, strain YPT6, hits give low values",0.948
same,normalized growth,"locus YML094W, strain GIM5, hits give low values",0.957
same,normalized growth,"locus YMR219W, strain ESC1, hits give low values",0.99
same,normalized growth,[2],0.917
same,normalized growth,[3],0.54 (active)
same,normalized growth,[4],0.957
same,normalized growth,"locus YNL153C, strain GIM3, hits give low values",0.979
same,normalized growth,"locus YNL298W, strain CLA4 (second series), hits give low values",0.799 (active)
same,normalized growth,"locus YNL322C, strain KRE1, hits give low values",0.995
same,normalized growth,"locus YNR030W, strain Alg12, hits give low values",0.887
same,normalized growth,"locus YOL006C, strain TOP1, hits give low values",0.722 (active)
same,normalized growth,"locus YPL055C, strain LGE1, hits give low values",0.842
same,normalized growth,"locus YPL241C, strain CIN2, hits give low values",0.885
same,normalized growth,"locus YPR135W, strain CTF4, hits give low values",0.878
NC(=NCCCC(N)C(=O)O)N[N+](=O)[O-] (configuration not stated),normalized growth,"locus YAL040C, strain CLN3, hits give low values",0.999
same,normalized growth,"locus YCL061C, strain MRC1 (second series), hits give low values",1
same,normalized growth,"locus YDR363W, strain ESC2, hits give low values",1.03
same,normalized growth,"locus YER002W, strain NOP16, hits give low values",1
same,normalized growth,"locus YGR229C, strain SMI1, hits give low values",1.02
same,normalized growth,[1],1.02
same,normalized growth,[2],1
same,normalized growth,[3],1
same,normalized growth,[4],1.02
same,normalized growth,"locus YNL175C, strain NOP13, hits give low values",1
same,normalized growth,"locus YNL197C, strain WHI3, hits give low values",1.01
same,normalized growth,"locus YNL224C, strain SQS1, hits give low values",1.01
same,normalized growth,"locus YOR083W, strain WHI5 (second series), hits give low values",1.02
